Source: PubChem
KDM5B inh = Primary screen for KDM5B Histone Demethylases FDH-coupled qHTS. AID 1347165, 2019. 220,000 compounds, 2.6% hits. Potency, µM (series often up to 57.7 µM), most hits filed as inhibitors. KDM5B demethylase, FDH-coupled NADH fluorescence (FDH is formaldehyde dehydrogenase); active = well fitted inhibition curve with a large enough effect; note: nearly all actives have a fitted effect of over 70% in size
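KDM5BΔAP (200 nM final) in 50 mM HEPES pH 7.5, 0.01% Tween-20 was preincubated 10 min at RT with compound over a concentration range. Substrate mix (H3K4me3 12.5 µM, α-KG 25 µM, Fe²⁺, ascorbate, NAD⁺, FDH) was added, and NADH fluorescence change over 30 min gave dose-response curves.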
Hits are given with their value; 0 = inactive; ! = a repeat was not active. The entries come from a sample that favours hits as a whole.

SMILES | KDM5B inh
Cc1ccc(NC(=O)CC2C(=O)Nc3nc(-c4ccccc4)nn32)cc1C (centres undefined) | 0
COc1cccc(-c2ncc3c(n2)OCCN(c2cccc(C(F)(F)F)c2)C3=O)c1 | 0
Cc1cc(C(=O)NC2CCNCC2)c2c(C3CCNCC3)noc2n1 | 0
O=C(CN(c1ccccc1F)S(=O)(=O)c1ccccc1)Nc1ccccc1 | 0
CC1=C[C@@H](CNC(=O)Cn2cnnn2)[C@H](C(C)C)C[C@H]1Cc1nc2ccccc2n1C | 0
O=C(CCc1ncc(-c2ccccc2)o1)Nc1ccccc1O | 0
O=C(CSC1=NS(=O)(=O)c2ccccc2N1Cc1ccccc1)Nc1ccc(F)cc1F | 0
O=C(O)C(Cc1ccccc1)NC(=O)C12CC3CC(CC(C3)C1)C2 (centres undefined) | 0
CCOC(=O)CN1C(C(C)=O)=C(OC(=O)CC)c2ccccc2S1(=O)=O | 0
CC(C)CNC(=O)c1cc(C2CC2)nc2c1c(C1CCNC1)nn2C (centres undefined) | 89µM
CCN(Cc1ccccc1)C(=O)c1cc2c(N3CCCC3)nc(C)cn2n1 | 25.1µM
CCc1ccc(C(=O)N2CCC3(CC2)N(c2ccccc2)C(=O)CS3(=O)=O)cc1 | 0
CN1C(=O)CO[C@H]2CN(S(C)(=O)=O)C[C@H]21 | 0
COC(=O)CN1C(=O)[C@@H]2C[C@@H](O)CN2C2(CN(CC3CC3)C2)C1=O | 0
CCC(NC(=O)C(C)c1ccc(-c2ccccc2)c(F)c1)C(=O)O (centres undefined) | 0
O=C(NCc1ccc(-c2csnn2)cc1)C1CC1 | 0
COc1cc(C(=O)N2CCC[C@H]2c2nc(-c3ccccc3Cl)no2)cc(OC)c1OC | 0
Cn1c(C(=O)NC2CCN(C3CC3)C2)cc2ccccc21 (centres undefined) | 0
CCOc1ccccc1NC(=O)N1CCC(N2CC3CC(C2)[C@H]2CCCC(=O)N2C3)CC1 (some centres undefined) | 0
O=C(NCc1ccccn1)C1CCN(Cc2cc3n(n2)CCCNC3)CC1 | 0
Cc1noc(C)c1-c1cc2c(cc(C)n2C)c(-c2ccc(CO)cc2)n1 | 0
COc1ccc(C(=O)N2CCC(CO)(CN3CCCC3)CC2)cc1C | 0
C[S+](=O)([O-])N1CCC2(CCN(Cc3cccs3)c3ccccc3O2)CC1 | 0
Cc1cc(C)c(CNC(=O)c2nc(-c3ccc(CN(C)C)cc3)cc3c2ccn3C(C)C)c(=O)[nH]1 | 28µM
Cc1ccc(CCC(=O)N[C@H](C2CCNCC2)C2CC(O)C2)cc1C (some centres undefined) | 0
SMILES | KDM5B inh
O=C(NC1CCCCC1)N1Cc2[nH]cnc2C[C@H]1c1nc(-c2cccc([N+](=O)[O-])c2)no1 | 3.98µM
CC(=O)Nc1cccc(-c2csc(Nc3ccc(C)cc3)n2)c1 | 0
O=C(Nc1cccc(C(F)(F)F)c1)c1nc2c(o1)CCN(Cc1ccc(F)cc1)CC2 | 40µM
COc1ccc(NC(=O)Cn2ccn3nc4c(c3c2=O)CCCCC4)cc1Cl | 28µM
CN1Cc2ncnc(N3CCOCC3)c2CN(c2cccnc2)C1=O | 0
Cc1cc(N2CCC3(CCCN(CC4CCC4)C3=O)C2)nc2ccccc12 (centres undefined) | 28µM
NC(=O)C1CCN(Cc2nc(-c3cccs3)no2)CC1 | 0
Cn1cc(CN2CCN(c3cnccn3)CC2)c(-c2ccc(C3CCCCC3)cc2)n1 | 28µM
O=C(Nc1ccccc1C(=O)NCc1ccccc1)c1ccccn1 | 0
O=C(Cn1ccn2nc(-c3ccccc3)c(CO)c2c1=O)Nc1ccccc1C(F)(F)F | 20µM
COCCNC(=O)c1nc(-c2cccc(C(F)(F)F)c2)c2cnccn12 | 25.1µM
COCCOc1ccc2c(n1)CCN(C(=O)CCc1ccccc1)C2 | 0
CCCCn1c(N)c(N(CCC)C(=O)c2cccnc2SC)c(=O)[nH]c1=O | 0
COCCn1c(=O)[nH]c(=O)c2c3c(cnc21)C(=O)CC(c1ccccc1)C3 (centres undefined) | 0
COc1ccc(-c2ccc3ncc(Nc4ccccc4F)n3n2)cc1OC | 0
Cn1cc([C@@H](NC(=O)c2nc3ccccc3[nH]c2=O)C2CC(O)C2)cn1 (some centres undefined) | 31.6µM
Cc1cc2n(n1)CCCN2C(=O)Nc1ccc(F)c(Cl)c1 | 0
CSCc1nc(CNc2nc(C3CCCC3)nc3c2cnn3C)cs1 | 0
Cc1ccc(C(=O)C(C)OC(=O)c2ccc(S(=O)(=O)N(C)C)cc2)cc1C (centres undefined) | 0
Cn1c(=O)oc2cc(NC(=O)Nc3ccc(F)c(Cl)c3)ccc21 | 0
FC(F)(F)c1ccc(CN2CCCC3(CC(Cc4ccccc4)=NO3)C2)cc1 (centres undefined) | 0
CNC(=O)c1cc(-c2ccc(OC)c(OC)c2)cc2c1OCCN2Cc1cccnc1 | 32µM
O=C(NCc1ccc(F)cc1)Nc1cccc(-c2ccc(N3CCOCC3)nn2)c1 | 0
COc1ccc(NC(=O)c2cc(-c3cccnc3)nc3ccccc23)cc1 | 0
COc1ccc(-c2cc(C[C@H]3CNCC[C@H]3CC(=O)N3CCOCC3)no2)cc1 | 0
SMILES | KDM5B inh
Cc1cc(C(=O)N2CC(Oc3ccc(-c4nc(-c5ccccc5)no4)cc3)C2)nn1C | 0
O=C1CC2CCN(Cc3ccccc3)CC2CCN1 (centres undefined) | 0
COCCCNC(=O)N1CCC2(CC1)CN(Cc1ccc(OC)cc1)C2=O | 0
Cc1nc(CNC(=O)CCN2Cc3ccccc3OC(c3ccccc3F)C2)cs1 (centres undefined) | 0
C=CCNC(=O)C[C@@H]1CCN(C(=O)Nc2cccc(C(=O)OCC)c2)C[C@@H]1CC | 0
COc1ccccc1C(=O)Nc1c(C)nc(Nc2ccccc2)nc1Nc1ccccc1 | 0
Cc1ccc(N2CCN(C(=O)c3noc(-c4ccc(F)cc4)n3)CC2)cc1 | 0
O=C(NCCc1ccc(Cl)cc1)c1cc(Br)cn2ccnc12 | 31.6µM!
CN(CC(=O)N1c2ccccc2NC(=O)CC1C(F)(F)F)Cc1ccccc1Cl (centres undefined) | 0
O=C(/C=C/c1c(Cl)cccc1Cl)c1ccc(OC(F)F)cc1OC(F)F | 0
O=C(CCc1ncc(-c2ccccc2F)o1)NCc1ccccc1 | 0
COCCOc1nc2c(c(=O)n(C)c(=O)n2C)n1C(C)c1ccccc1 (centres undefined) | 0
COc1ccc([C@H]2C[C@@H](O)[C@@H](O)[C@@H]2NCc2cnn(C)c2)cc1 | 0
Cc1ccc(C)c(C(=O)NCCn2ccn3nc(-c4cc(C)ccc4C)cc3c2=O)c1 | 31.6µM
O=C1c2cnc(-c3cc4ccccc4o3)nc2OCCN1c1ccccc1 | 22.4µM
CCN(C(=O)c1ccc2c(c1)N(S(C)(=O)=O)CC2)c1ccccc1 | 0
C=CCN(C)C(=O)C[C@@H]1c2nc(NC(=O)Cc3ccc(OC)cc3)sc2C[C@@H]2[C@](C)(CO)[C@H](O)CC[C@]21C | 0
COc1ccccc1C(=O)N1CCn2c(nnc2C2CCCNC2)C1 (centres undefined) | 0
O=C(Nc1ccc(Cl)c(C(F)(F)F)c1)C(Cl)c1ccccc1 (centres undefined) | 0
Cc1nc(-c2ccccc2OC2CN(C(=O)c3cccc4[nH]ccc34)C2)no1 | 28µM
Cc1cnc2c(S(=O)(=O)NC(C)CN3CCOCC3)cccc2c1 (centres undefined) | 0
CCc1cccc2c(C(=O)O)cc(-c3ccnn3CC)nc12 | 0
COc1cc(-c2ccc(-c3nc(CC(C)C)no3)cn2)cc(OC)c1OC | 0
CC(C)(C)CC(=O)N1CCN2C(=O)c3cc(Br)ccc3NC(=O)[C@H]2C1 | 0
CC(C)(Oc1nn(CC2CCOCC2)c2ccccc12)C(=O)NC1CCOCC1 | 35µM
Cc1ccc2c(c1)C(c1ccccc1)=Nc1ccc(C)cc1C(c1ccccc1)=N2 | 0
COCCCNC(=O)c1c(OCC2CC2)cc(=O)n2c1CCOCC2 | 0
CC1(c2ccccc2)N(Cc2ccccc2C#N)C(=O)OC12CCN(c1ccncc1)CC2 (centres undefined) | 0
Cc1ccccc1C(=O)NCc1nnc2cc(-c3nc(C4CC4)no3)ccn12 | 28.2µM
